Measurements as given in PubChem BioAssay AID1851 (National Center for Advancing Translational Sciences (NCATS), 2009).
Where “and” joins values, the source holds several entries; their conditions need not be identical. Equal entries are not always repeated. The whole screen tested about 16,000 compounds, of which about 4,000 (25%) were called active. Not shown: some 26% with an inconclusive outcome. Calls come from the whole dose curve; as a rule, active = well fitted curve in the direction sought with a large enough effect; inconclusive = small, poorly fitted or top-dose-only effect, or effect the other way; inactive = no such curve, though single readings can be large or run the other way. The list is a sample of the results.

Target: Cytochrome P450 2C9 (Homo sapiens) (UniProt P11712)
Sequence (P11712 whole entry, looked up): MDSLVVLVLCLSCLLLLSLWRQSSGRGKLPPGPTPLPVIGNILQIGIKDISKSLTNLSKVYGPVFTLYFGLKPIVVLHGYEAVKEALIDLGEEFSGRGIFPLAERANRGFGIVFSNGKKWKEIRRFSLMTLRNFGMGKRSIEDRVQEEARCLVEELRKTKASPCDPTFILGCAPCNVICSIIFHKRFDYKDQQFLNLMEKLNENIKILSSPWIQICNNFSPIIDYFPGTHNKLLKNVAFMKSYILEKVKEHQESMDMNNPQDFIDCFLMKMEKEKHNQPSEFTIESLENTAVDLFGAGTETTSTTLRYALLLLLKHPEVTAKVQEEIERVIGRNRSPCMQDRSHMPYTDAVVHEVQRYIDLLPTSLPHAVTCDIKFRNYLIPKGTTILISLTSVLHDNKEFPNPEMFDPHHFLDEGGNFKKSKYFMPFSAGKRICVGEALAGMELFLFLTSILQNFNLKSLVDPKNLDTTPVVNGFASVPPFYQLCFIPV
Assay: Cytochrome panel assay with activity outcomes
Conditions: recombinant CYP, pro-luciferin dealkylation, luminescence, p450-cyp2c9; series mostly up to 57.1 µM
% is set by controls: 0 for no effect and ±100 for the full control effect.

SMILES | AC50 | activity, negative = inhibition
C=CCC(C(=O)OC)(C(=O)OC)c1ccc([N+](=O)[O-])cn1 | inactive | 
N#CCCn1c(=O)c(CCc2ccccc2)nc2cnc(Nc3ccccc3)nc21 | inactive | 
CC(=O)N[C@@H](C(=O)O)C(C)(C)SN=O | inactive | 
C=CCn1c(SCC(=O)Nc2c(C)n(C)n(-c3ccccc3)c2=O)nc2sc(C)c(-c3ccccc3)c2c1=O | 14.1 µM (active) | 
Cc1cc(Cc2c(C)c(C)c(Cc3cc(C)cc(C(C)(C)C)c3O)c(C)c2C)c(O)c(C(C)(C)C)c1 |  | 9.35% [at 11.4 µM] (inactive)
CN(C)CCn1nnnc1SCC1=C(C(=O)O)N2C(=O)[C@@H](NC(=O)Cc3csc(N)n3)[C@@H]2SC1 | inactive | 
Cc1ccc(NC(=O)NCCCc2ccccc2)cc1 | 11.2 µM (active) | 
Cc1cc(C)c(C#N)c(Oc2ccc(F)cc2)n1 | inactive | 
O=C(CSc1nc2ccccc2o1)Nc1nc2ccccc2s1 | 3.98 µM (active) | 
CC(C)=CCC/C(C)=C/CO/N=C1/C[C@@H](O)[C@@H](O)[C@@H]2[C@@H]3C(=O)N(C4CCCCC4)C(=O)[C@H]3CC[C@H]12 |  | -5.92% [at 11.4 µM] (inactive)
O=C(COC(=O)c1ccccc1Nc1cccc(C(F)(F)F)c1)NCc1ccco1 | 3.16 µM (active) | 
Cc1ccc(S(=O)(=O)N2CCN(C(=O)c3ccccc3)C2C(C)C)cc1 (stereo not given) | 25.1 µM (active) | 
CCCCCC1=C2CNC(CCC)(C(=O)OC)C=C2C(C)C1=O (stereo not given) | 10 µM (active) | 
COc1cccc(Nc2ncc3nc(-c4cccs4)c(=O)n(CCC#N)c3n2)c1 | inactive | 
Nc1cc(N)nc(SCC(=O)c2ccccc2)n1 | inactive | 
CN1CCN(CC(=O)N2c3ccccc3C(=O)Nc3cccnc32)CC1 | inactive | 
NC(=O)c1cc[n+](CC2=C(C(=O)O)N3C(=O)[C@@H](NC(=O)[C@H](c4ccccc4)S(=O)(=O)[O-])[C@@H]3SC2)cc1 | inactive | 
COc1ccc(C(=O)N2CCC[C@@]3(CCN(C(=O)Nc4ccccc4)C3)C2)cc1 | inactive | 
CC1=C(C(=O)OCc2ccccc2)C(c2cccnc2)c2c(n(C)c(=O)n(C)c2=O)N1 (stereo not given) | 4.47 µM (active) | 
N[C@H](C(=O)O)[C@H](O)C(=O)O | inactive | 
CCOC(=O)c1sc2c(c1C)c(=O)c(C(=O)OCC)cn2CC | inactive | 
Cc1ccccc1Oc1ccc(-c2nc(N)nc(N)n2)cc1 | 8.91 µM (active) | 
Cn1c2c(c(=O)n(C)c1=O)C(C(F)(F)F)(C(F)(F)F)N=C(c1ccc(Cl)cc1)N2 | 2 µM (active) | 

SMILES | AC50 | activity, negative = inhibition
Cc1ccc(Cc2c(C)nc3nc(SCC(=O)NCc4ccco4)nn3c2C)cc1 | 10 µM (active) | 
O=C(NC12CC3CC(CC(C3)C1)C2)c1ccc(COc2ccc(Cl)cc2[N+](=O)[O-])o1 | 7.94 µM (active) | 
COc1ccc(C(=O)NC(=S)NC(C)C)cc1Br | inactive | 
CC(C)=CCNc1ncnc2nc[nH]c12 |  | -9.02% [at 11.4 µM] (inactive)
Cc1cc(C(C)(C)CC(C)(C)C)ccc1OCCOCC[N+](C)(C)Cc1ccccc1 | inactive | 
Cc1ccc(NC(=O)c2sc3ccccc3c2Cl)nc1 | inactive | 
O=C(CCCN1CCC(O)(c2cccc(C(F)(F)F)c2)CC1)c1ccc(F)cc1 | inactive | 
O=C(O)c1cccc(N2CCCC2=O)c1 | 12.6 µM (active) | 
O[C@@H](C1=C/C(=C\c2ccncc2)c2ccccc21)c1ccncc1 | 0.1 µM (active) | 
O=C(O)CC/C=C\CC[C@H]1[C@@H](N2CCCCC2)[C@@H](O)C[C@@H]1OCc1ccc(-c2ccccc2)cc1 | inactive | 
CCCCOC(OCCCC)[C@H](O)CSc1ccc2ccccc2c1 | 2 µM (active) | 
COc1cc2c(cc1OC)-c1cc3ccc(OC)c(OC)c3c[n+]1CC2 | inactive | 
CCCCNC(=O)CN1C(=O)NC2(CCCc3ccccc32)C1=O (stereo not given) | 2.24 µM (active) | 
Cc1ccccc1C(=O)c1cccn1CC(=O)NCc1ccco1 | inactive | 
CSc1nc2ccccc2cc1/C=C(\C#N)c1ccccc1 | 3.98 µM (active) | 
O=c1oc(-c2ccco2)nc2c1cnn2-c1ccccc1 | 12.6 µM (active) | 
CCc1ccc(Nc2ncccc2C#N)cc1 | 17.8 µM (active) | 
O=C(NCCCN1CCOCC1)c1cc(C(=O)C2CC2)c[nH]1 | inactive | 
Cn1c(=O)c2c3c(sc2n2cnnc12)CCC3 | inactive | 
CCCCN(C)CCCNC(=O)CCn1nc(-c2ccccc2)ccc1=O | inactive | 
COc1cccc(-c2nc(Nc3ccncc3)c3ccccc3n2)c1 |  | -24.2% [at 2.29 µM] (inactive)
O=C(Nc1ccc(Cl)cc1Cl)c1cccc(N2C(=O)C=CC2=O)c1 | 11.2 µM (active) | 
O=C1C[C@@H](O)[C@@H](O)[C@H]2[C@@H]3C(=O)N(c4cccc(Oc5ccccc5)c4)C(=O)[C@@H]3CC[C@H]12 |  | -10.3% [at 11.4 µM] (inactive) and 1.22% [at 11.4 µM] (inactive)

SMILES | AC50 | activity, negative = inhibition
N[C@@H](C(=O)O)c1ccc(C(=O)O)cc1 | inactive | 
Cc1c(C=NCCOCc2ccccc2)cnn1C | inactive | 
COc1cc(N[C@@H](C)CCCN)c2ncccc2c1 |  | -33.6% [at 25.6 µM] (inactive)
CC(=O)Nc1ccc(S(=O)(=O)N2CCC(N(C)CCC(C)C)CC2)cc1 | inactive | 
NCCCC(=O)O | inactive | 
O=C(Cn1cnc2ccccc21)NC(c1ccccc1)c1ccccc1 | 15.8 µM (active) | 
CN(C)c1ncc2nc(-c3ccc(F)cc3)c(=O)n(CCC#N)c2n1 | inactive | 
OCCN(CCO)c1ncnc2nc[nH]c12 |  | 5.61% [at 11.4 µM] (inactive)
Cc1noc(C)c1-c1nc(N2CCOCC2)c2ccccc2n1 |  | 4.41% [at 2.29 µM] (inactive)
COc1ccccc1CNc1ccnc(-c2ccccc2Cl)n1 |  | -21.6% [at 2.29 µM] (inactive)
CCOC(=O)N1CCN(C(=O)c2ccc(Cl)c(S(=O)(=O)N3CCOCC3)c2)CC1 | inactive | 
CN(C)C(=O)c1ccc(-c2cncnc2NCCc2cnc[nH]2)cc1 |  | -10.2% [at 2.29 µM] (inactive)
COc1cc(OC)c(NC(=S)Nc2cccc(C(C)=O)c2)cc1Cl | 5.01 µM (active) | 
C/C=C\C[C@@H](C)[C@@H](O)[C@H]1C(=O)N[C@@H](CC)C(=O)N(C)CC(=O)N(C)[C@@H](CC(C)C)C(=O)N[C@@H](C(C)C)C(=O)N(C)[C@@H](CC(C)C)C(=O)N[C@@H](C)C(=O)N[C@H](C)C(=O)N(C)[C@@H](CC(C)C)C(=O)N(C)[C@@H](CC(C)C)C(=O)N(C)[C@@H](C(C)C)C(=O)N1C | inactive | 
CCN1CCN(C(=O)C2c3cc(OC)c(OC)cc3C(=O)N3CCc4ccccc4C23)CC1 (stereo not given) | inactive | 
c1ccc2c3c([nH]c2c1)[C@@H]1[C@H]2CC[C@H]([C@H]4CCCN[C@H]42)N1CC3 | inactive | 
O=C1C2C3C=CC(C3)C2C(=O)N1c1ncn[nH]1 (stereo not given) | inactive | 
Cc1ccc2c(c1)/C(=N/OC(=O)c1ccc(F)cc1)CCS2 | inactive | 
CCOC(=O)C1=C(O)/C(=C/c2cc(OC)c(OC)c(OC)c2)N=C1C | inactive | 
c1ccc(-c2ccc(N3CC[C@@]4(CCCNC4)C3)cc2)cc1 | inactive | 
CC(C)(CNC(=O)c1ccc([N+](=O)[O-])c(Cl)c1)CNC(=O)c1ccc([N+](=O)[O-])c(Cl)c1 | 0.891 µM (active) | 
COc1nc(/C(N)=N/O)nc(N2CCCCC2)n1 | inactive | 
N#Cc1cccc(NC(=O)N2CC3(CCN(C(=O)c4cnccn4)CC3)C2)c1 | inactive | 

SMILES | AC50 | activity, negative = inhibition
CCCc1cc(=O)[nH]c(=S)[nH]1 | inactive | 
c1cncc(-c2ccc3ncnc(NC4CCNCC4)c3c2)c1 |  | 12.8% [at 2.29 µM] (inactive)
O=C(c1ccco1)N1CCC2(CC1)CN(c1ccc(-c3ccccc3)cc1)C2 | inactive | 
N/C(=N\OC(=O)c1cc(-c2ccccc2)nc2ccccc12)c1ccc(Cl)cc1 | 3.98 µM (active) | 
CCOC(=O)c1sc(=N)n(-c2ccc(OC)cc2)c1C | 3.16 µM (active) | 
COc1ccc(NC(=O)N2CC[C@@]3(CCCN(S(C)(=O)=O)C3)C2)cc1 | inactive | 
Cc1ccc(-c2noc(CN3CCN(C(c4ccccc4)c4ccccc4)CC3)n2)cc1 | 5.01 µM (active) | 
CCCOc1ccc(/C=C/C(=O)Nc2ccc([N+](=O)[O-])cc2C)cc1OC | inactive | 
COC(=O)[C@@]1(Cc2ccccc2)[C@H]2c3cc(C(=O)N4CCCC4)n(Cc4ccc(O)c(OC)c4)c3C[C@H]2CN1C(=O)c1ccccc1 | 2.51 µM (active) | 
NCCCCCCCCCCNS(=O)(=O)c1cccc2c(Cl)cccc12 | 0.0501 µM (active) | 
O=C(c1ccccc1)c1ccc2nc(-c3ccc(NC(=O)c4ccccc4Br)cc3)[nH]c2c1 | 2 µM (active) | 
Cc1cnc2cc(Cl)ccc2c1SCC(=O)O |  | 3.69% [at 11.4 µM] (inactive)
CC(=O)N1CCC[C@@]2(CCN(Cc3nccs3)C2)C1 | inactive | 
O=C(Oc1ccccc1)N1CCC2(CC1)CCN(c1ccccc1)CC2 | inactive | 
S=C(Nc1cccc(Cl)c1)NC1CCCCC1 | inactive | 
Cc1cnc(CNc2ncncc2-c2ccc3c(c2)OCO3)cn1 |  | 15.7% [at 2.29 µM] (inactive)
COC(=O)C/C=C\[C@@H](C)[C@@H](/C=N\O[C@@H](C)CN1CCCCc2nc(C)c(C)cc21)NS(=O)(=O)c1ccc(C)cc1 |  | -13.5% [at 11.4 µM] (inactive)
CCCCC(=O)OCc1cn(-c2ccc(Cl)cc2)nn1 | 17.8 µM (active) | 
CC(C)c1ccccc1S(=O)c1ccccc1C(C)(C)O (stereo not given) |  | -18.2% [at 11.4 µM] (inactive)
Cc1ccc(S(=O)(=O)N[C@H]2COC(=O)[C@@H](C)COC(=O)[C@H](C)NC(=O)C/C=C\[C@H]2C)cc1 |  | 10.1% [at 11.4 µM] (inactive)
Cc1cc(OC(=O)c2ccccc2Br)cc(=O)n1C | inactive | 
